High-throughput results: PubChem BioAssay, The Scripps Research Institute Molecular Screening Center
Rows were chosen to be rich in hits. Some 4.2% of all compounds tested hit in one or more screens of this group.
SMARCA2 act: SMARCA2 (BRM) function activators, primary screen, cell-based, luminescence, high throughput | MG213 cells, MMTV-luciferase reporter, dexamethasone, overnight | activation, % at 9.1 µM | 1% of 370,000 active | AID 652017, 2013; in the data active = activation above about 7.8%
DAX1 inh: DAX1 (NR0B1) inhibitors on StAR promoter, primary screen, cell-based, luminescence, SF-1 (NR5A1), full-length DAX-1; HEK293T StAR-luciferase reporter, SF-1/DAX-1 repression relief; inhibition, % at 6.8 µM; 1.1% of 370,000 active; AID 652010, 2013;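 active = inhibition above the mean over all tested compounds plus 3 SD, cut at about 3.6% in these data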;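 note: higher inhibition means more luminescence from relief of DAX-1 repression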
hcDAF12 agonist: H. contortus DAF-12 nuclear receptor activators, primary screen, cell-based, luminescence, HEK293, lit1-tk-luc reporter | 1.4% of 370,000 active | HEK293 hcDAF-12 lit1-tk-luc reporter; 0% DMSO, 100% Δ7-dafachronic acid | activation, % at 6.8 µM | AID 652067, 2013;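 active = activation above the mean of all tested compounds plus 3 SD, cut at about 5.5% in these data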
ssDAF12 agonist: S. stercoralis DAF-12 nuclear receptor activators, primary screen, cell-based, luminescence, HEK293, GRIP1 co-expression, lit1-tk-luc; activation, % at 6.8 µM; 1% of 370,000 active; HEK293 ssDAF-12/GRIP1 lit1-tk-luc reporter; % of 3 µM dafachronic acid response;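 active = activation above the mean over all tested compounds plus 3 SD, cut at about 0.9% in these data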
hgDAF12 agonist: H. glycines DAF-12 receptor agonists, primary screen, cell-based, luminescence, HEK293, GAL4 fusion, UAS-luciferase; HEK293 GAL4-hgDAF12 UAS-luciferase reporter, agonist luminescence; normalized to butyrate control; 1.8% of 370,000 active; activation, % at 6.8 µM; Nuclear hormone receptor DAF-12 (Heterodera glycines), GAL4 fusion;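 active = activation above a cutoff set at the mean of all screened compounds plus 3 SD, cut at about 10% in these data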
Large screens that a line does not name were inactive.

Cc1ccnc(NC(=O)C2CC(=O)N(Cc3ccccc3)C2)c1 (stereo not drawn)	DAX1 inh 4.3
CCOC(=O)c1sc(NC(=O)Cc2ccccc2OC)nc1C	none
CCOC(=O)[C@]12CCCC=C1N(CCc1ccc(OC)c(OC)c1)C(=O)[C@H](CC(=O)N1CCSCC1)C2	none
CCOC(=O)c1[nH]c2ccccc2c1NC(=S)Nc1cccc(C)c1	hcDAF12 agonist 5.8
O=C(CSc1nc2ccccc2[nH]1)NCCCn1ccnc1	none
COC(=O)c1cc(=O)nc(NN=C(C)C)s1	none
C[C@@H]1CCN(C2CC2)S(=O)(=O)c2ccc(N3CC[C@H](N(C)C)C3)cc2O1	none
CCc1ccc2nc(/N=C(\N)NC(=O)c3ccccc3)nc(C)c2c1	SMARCA2 act 7.9
O=S(=O)(CS(=O)(=O)c1ccccc1Br)c1ccccc1Br	none
Oc1ccc(-c2csc(Nc3ccccn3)n2)cc1	hgDAF12 agonist 11
O=C(Nc1nc2c(F)cc(F)cc2s1)C1CCN(C(=O)c2ccc(F)cc2)CC1	DAX1 inh 4.0
COC(=O)[C@H]1C[C@@]2(CC=C(C)C)c3ccccc3N(C(=O)OC(C)(C)C)[C@H]2N1C(=O)OC(C)(C)C	none (no result: SMARCA2 act, DAX1 inh)
CCCC[C@H](C(=O)N(C)c1cccc(OC)c1)[C@@H](O)c1ccc2ccccc2c1	none
COC(=O)[C@H](C)NC(=O)C(Cc1ccc2c(c1)OCO2)NC(C)=O (stereo partly drawn)	none
COC(=O)c1ccc2nc(NC(=O)CN3C(=O)CCC3=O)sc2c1	none
CC(C)CC1NC(=O)c2cc3ccccc3cc2-n2c1nc1cc(Cl)ccc1c2=O (stereo not drawn)	none
COc1ccccc1NC(=O)NNC(=O)c1ccncc1	DAX1 inh 3.8
COc1ccc(-c2nnn3c2Cn2c4ccccc4c(=O)n2[C@@H](C(C)C)C3)cc1	none
Cc1ccc(NC(=O)CCNC(=O)c2ccc(Cl)cc2)cc1C	none
CCCCc1cc(=O)oc2c(CN(C)C)c(O)c(Cl)cc12	ssDAF12 agonist 1.3
Nc1nnc(-c2cc3ccccc3oc2=O)s1	SMARCA2 act 7.9
NC(=O)c1ccccc1OCC(=O)Nc1ccc2c(c1)OCCO2	DAX1 inh 4.5
COc1cccc(NC(=O)Nc2cccc(C)n2)c1	hgDAF12 agonist 12.4
N[C@H](C(=O)N[C@@H](Cc1ccccc1)C(=O)N1CCC2CCN(S(=O)(=O)c3ccccc3)CC21)c1ccccc1 (stereo partly drawn)	hgDAF12 agonist 17.4
Cc1cc(C)c(NC(=O)COc2nncc3ccccc23)c(C)c1	ssDAF12 agonist 1.6
CC(/C=N/NC(=O)Cn1cnc2ccccc21)=C\c1ccccc1	ssDAF12 agonist 8.4
O=C(Cc1ccccc1[N+](=O)[O-])NCc1ccc(Cl)cc1	ssDAF12 agonist 1.2
N#Cc1c(SCC(=O)Nc2ccc(Cl)cc2Cl)sc2c(O)cc(=O)[nH]c12	SMARCA2 act 7.8
Fc1ccc(N2CCN(C3=Nc4ccccc4Sc4ccccc43)CC2)cc1	ssDAF12 agonist 1.3
CC1(C)Nc2ccccc2C(=O)N1NC(=O)c1ccccc1	hcDAF12 agonist 5.7
Cc1cc(N2CCN(C(=O)OC(C)(C)C)C[C@@H]2C)ccc1N1CCN(Cc2ccccc2)[C@H](C)C1	none
Fc1ccc(-c2ncc3ccccn23)cc1	none
Cc1cccc2sc(N(CCCN(C)C)C(=O)c3ccc(Cl)s3)nc12	ssDAF12 agonist 0.9
COCCN(C[C@@H]1[C@H](c2ccccc2)[C@H](CO)N1c1nc(C)c(C)s1)S(=O)(=O)c1ccccc1[N+](=O)[O-]	none
CCCCCC[C@@H](CCCc1ccccc1OC)CN(CCCC)S(C)(=O)=O	none
C=CCNC(=O)c1ccccc1NC(=O)Nc1ccccc1	SMARCA2 act 7.8
O=S(=O)(c1ccccc1Br)N(Cc1cn(CC2CCCCC2)nn1)C1CC1	none
CC(C)[C@H](NC(=O)OCc1ccccc1)C(=O)OCC(=O)N1CCCCC1	hgDAF12 agonist 12.2
COc1cccc(/C=C2\SC(=S)N(CCC(=O)NNC(=O)c3ccccc3OC)C2=O)c1	ssDAF12 agonist 1.0
COc1ccc(CCn2c(C)cc(C(=O)COC(=O)c3ccc(O)cc3O)c2C)cc1	none
O=C(NNS(=O)(=O)c1ccccc1[N+](=O)[O-])c1cccc(Cl)c1	ssDAF12 agonist 1.1
COC(=O)[C@]12C[C@H](CC(=O)N3CCSCC3)C(=O)N(Cc3ccc(Cl)cc3Cl)C1=C[C@H](COCc1ccccc1)O[C@@H]2C	none
CCOC(=O)c1[nH]c2ccccc2c1NC(=O)CC	hcDAF12 agonist 6.1
O=C(NCCc1ccccc1)Nc1ccc(Cl)cc1	hgDAF12 agonist 12.9
Cc1ccc(Nc2nnc(SCC(=O)Nc3ccccc3[N+](=O)[O-])s2)cc1	none
Cc1onc(-c2ccccc2)c1C(=O)Nc1nc2c(s1)CCCC2	none
O=S1(=O)c2c(cccc2N2CCC[C@@H]2CO)OCCCN1C1CC1	none
COc1cccc([C@@H]2NC(=O)C/C=C/[C@H](C)[C@H](c3cccc(OC)c3)NC(=O)C/C=C/[C@@H]2C)c1	none
Cc1[nH]n(-c2ccccc2)c(=O)c1C(c1cccc([N+](=O)[O-])c1O)c1c(C)[nH]n(-c2ccccc2)c1=O	none
O=C(Nc1cnc2ccccc2c1)c1cccc(-n2cnnn2)c1	hcDAF12 agonist 6.3
C[C@H]1[C@@H](NC(=O)c2ccc(O)cc2)CC[C@@]23CCCN2C(=O)CCC[C@@H]13	none (no result: SMARCA2 act, DAX1 inh)
O=c1cc(-c2ccccc2)c2c([nH]1)CCCC2	hcDAF12 agonist 5.7
O=C1Nc2ccccc2SC1c1ccccc1 (stereo not drawn)	none
C#CCN1CC(N(C)CCCO)CS1(=O)=O (stereo not drawn)	none
Clc1ccccc1CSc1ncn(-c2ccccc2)n1	hgDAF12 agonist 11
CCN1CCN(c2nc(-c3cccnc3)nc3ccccc23)CC1	hcDAF12 agonist 5.7
COc1ccc(CNC(=O)c2ccc(Cl)c(NC3=NC4CS(=O)(=O)CC4S3)c2)cc1 (stereo not drawn)	hgDAF12 agonist 11
O=C(CCSCc1ccccc1)Nc1ccc2c(c1)OCCO2	none
COc1cccc(/C=C/c2ccc3cccc(O)c3n2)c1OC	none
Cc1cc(C(=O)COC(=O)C2=COCCO2)c(C)n1-c1ccc2c(c1)OCO2	none
Cn1cc([C@]2(O)C(=O)Nc3ccc(Br)cc32)c2ccccc21	ssDAF12 agonist 0.9
